Results: PubChem BioAssay AID1259240 (Keith Lab, Institute of Cancer Science, University of …, 2017)
Activity calls are given as the source filed them. Cut-off read from the data, not from the text of the source: active = fold change mostly below about -2 (no sharp cut-off); inactive = mostly above about -1.8.

Assay: TERT promoter activity modulators, primary screen, cell-based, luciferase reporter, human (AID 1259240)
Conditions: A2780 TERT promoter luciferase reporter, 16 h; at 20 µM, fold versus average of vehicle-only wells

| Structure (SMILES) | fold change |
| --- | --- |
| Cc1ccc(N2C(=O)c3n[nH]c(C)c3C2c2ccccc2Cl)cc1 (stereo unspecified) | -1.14 (inactive) |
| COC(=O)c1cccnc1-n1c(=O)c2cccnc2n(Cc2ccc(C#N)cc2)c1=O | -1.61 (inactive) |
| Cc1ccc(-c2nnc3c4ccccc4c(C)nn23)cc1S(=O)(=O)NCC1CCCO1 (stereo unspecified) | 1.3 (inactive) |
| CC(C)n1cnc2cc(NCc3ccncc3)ccc21 | -2.71 (active) |
| Cc1ccc(CN2C(=O)/C(=C/c3c(NCCO)nc4ccc(C)cn4c3=O)SC2=S)cc1 | -1.97 (inactive) |
| Cc1cc(NC(=O)CSCc2nc(-c3cccc(F)c3)oc2C)no1 | 1.06 (inactive) |
| O=C(Nc1cccc(C(F)(F)F)c1)Nc1ccc2snnc2c1 | -1.55 (inactive) |
| CCNc1nc2c(c(=O)n(C)c(=O)n2C)n1Cc1ccc(Cl)cc1 | 1.15 (inactive) |
| Cc1[nH]nc2c1C(c1ccc(O)cc1)NC2=O (stereo unspecified) | -1.14 (inactive) |
| CC(C)CCNC(=O)C1CCC(CNS(=O)(=O)c2cccc3nsnc23)CC1 (stereo unspecified) | -1.62 (inactive) |
| O=C(NC1CCCc2ccccc21)c1cccc(NC2=NC3CS(=O)(=O)CC3S2)c1 (stereo unspecified) | 1.36 (inactive) |
| O=C(O)CCC(=O)N1CCc2cc(S(=O)(=O)N3CCc4ccccc4C3)ccc21 | 1.93 (inactive) |
| CCC(C)NC(=O)Cn1ncc2c3ccccc3n(C)c2c1=O (stereo unspecified) | -1.04 (inactive) |
| COc1ccc2cc3c(N)nn(C(=O)CN4CCOCC4)c3nc2c1 | -1.27 (inactive) |
| COc1cccc(C2C(C#N)=C(N)Oc3n[nH]c(-c4ccc(Br)cc4)c32)c1OC (stereo unspecified) | -1.08 (inactive) |
| CSc1ccccc1NC(=O)c1onc(C)c1Cl | 1.5 (inactive) |
